An excerpt weighted towards active compounds, which were near 4.6% of everything screened.
TRHR agonist: activates the human TRH receptor; P34981; TRHR cells, calcium flux fluo-8, FDSS agonist mode; activation, % at 2 µM; actives 0.18% (n = 360,000)
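In this calcium-flux screen, cells bearing human TRHR are dye-loaded with fluo-8, baselined for 10 cycles, then exposed to library compounds; positive kinetic calcium responses during the agonist phase mark hits, with TRH as control.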
D1 PAM: human D1 dopamine receptor positive modulation; P21728; HEK293 TREx D1 cells, calcium flux, dopamine EC20 potentiation; potentiation, % at 10 µM; actives 0.036% (n = 360,000); AID 504651; in the data active = potentiation above about 30%
Target sequence (P21728 whole entry, looked up): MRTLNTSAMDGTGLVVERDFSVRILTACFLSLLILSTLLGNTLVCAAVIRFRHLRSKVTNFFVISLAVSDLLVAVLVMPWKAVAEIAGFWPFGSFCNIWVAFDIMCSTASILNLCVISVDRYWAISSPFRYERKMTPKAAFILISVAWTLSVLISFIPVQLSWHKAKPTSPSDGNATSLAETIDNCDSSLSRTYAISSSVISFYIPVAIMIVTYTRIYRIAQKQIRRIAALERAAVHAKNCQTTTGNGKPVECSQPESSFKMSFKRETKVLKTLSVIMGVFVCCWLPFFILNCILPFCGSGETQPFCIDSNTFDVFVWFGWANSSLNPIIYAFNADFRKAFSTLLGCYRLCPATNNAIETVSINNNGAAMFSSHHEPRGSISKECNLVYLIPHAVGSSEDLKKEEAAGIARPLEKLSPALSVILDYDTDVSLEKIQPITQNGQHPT
D1 antag: human D1 dopamine receptor antagonism; P21728; HEK293 TREx D1 cells, calcium flux, dopamine EC80; hits give low values; activity change, negative = inhibition, % at 10 µM; actives 3.2% (n = 360,000); in the data active = activity change below about -30%
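Kinetic fluorescence of a calcium dye serves as the read-out. D1-expressing Hek293 Trex cells, induced overnight at 30 C, are exposed to compound for 180 s before an EC80 dopamine addition, then read 180 s further.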
TRHR PAM: allosterically enhances the human TRH receptor; TRHR cells, fluo-8 calcium fluorescence, EC20 TRH enhancement; enhancement, % at 2 µM; actives 0.66% (n = 360,000); in the data active = enhancement above about 30%
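Enhancer read-out: after compound pinning and an initial kinetic agonist-mode read, an EC20 of TRH (10 nM final) was injected and fluo-8 calcium signal (Ex 480/Em 530) followed at 1 s/cycle for 100 cycles in TRHR-expressing cells.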
D1 ag: human D1 receptor agonism; P21728; HEK293 T-REx D1 cells, calcium flux, agonist mode; activation, % at 2 µM; actives 1% (n = 360,000); AID 504660
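Inducible HEK293 T-REx D1 cells, force-coupled to calcium signalling, were plated at 4000 cells/well with tetracycline and held overnight at 30 C. After no-wash calcium dye loading, compound-evoked calcium rise over 180 s flagged agonists.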
Large screens that a line does not name were inactive. Cut-off read from the data, not from the text of the source, unless noted: active = activation above about 30%; inactive = the rest.

O=C1COc2ccc(C(=O)COC(=O)Cc3ccc(Cl)cc3)cc2N1	TRHR PAM 36
CCOC(=O)CC(=O)CSc1nc2ccccc2c(=O)n1CCc1ccc(S(N)(=O)=O)cc1	none
O=C(CCCCn1c(=O)c2ccccc2n(CC(=O)Nc2cccc(F)c2)c1=O)NCCc1ccccc1	none
CCCCN(C(=O)C1CC(=O)N(CCc2ccc(OC)c(OC)c2)C1)c1c(N)n(CCCC)c(=O)[nH]c1=O (centres undefined)	TRHR PAM 30.3
COc1ccc(/C=N/NC(=O)CSc2ccccn2)cc1OC	D1 antag -32
CC(C)(C)NNC(=S)Nc1cccc(C(F)(F)F)c1	TRHR PAM 32
NC(=O)NC(=O)COC(=O)CN1C(=O)C2CCCCC2C1=O (centres undefined)	TRHR PAM 35.6
Cc1ccccc1OCC(=O)OCc1cc(=O)n2nc(-c3cccs3)sc2n1	none
O=C(NC1CC1)c1sc2ccccc2c1Cl	none
COc1ccccc1N/C=C/C(=C(C#N)C#N)N(C)C	none
CCOC(=O)C1=C(CN2CCC(C(=O)OCC)CC2)NC(=O)NC1c1ccc(Cl)cc1 (centres undefined)	none
COc1ccccc1NC(=S)N(Cc1cccnc1)Cc1ccccc1Cl	none
COc1ccccc1/C=C/c1nc(C#N)c(N2CCN(c3ccccc3)CC2)o1	none
Nc1nc(NCCO)nc(N2CCCCCC2)c1[N+](=O)[O-]	none
FC(F)(F)c1cccc(Cn2nnnc2-c2ccc(Cl)cc2)c1	D1 antag -39
Cc1ccc(C(OCC(O)CNCc2ccc(F)cc2)c2ccccc2)cc1 (centres undefined)	D1 PAM 31, D1 ag 67
COc1ccccc1NC(=O)COC(=O)CCn1c(C)csc1=O	D1 antag -32.7
COc1ccc(NC(=O)COc2ccc(S(=O)(=O)NC3CCCCC3)cc2)c(OC)c1	none
S=C(NCc1ccco1)Nc1ccccc1	none
CCOc1ccc(N(C)c2ccc(/C=C3/SC(=S)NC3=O)cc2)cc1	D1 ag 133
COc1cccc(-c2csc3nc[nH]c(=O)c23)c1	D1 antag -34
O=C(CCSc1ccc(F)cc1)Nc1ccc(-n2cnnn2)cc1	D1 antag -40
Cc1cc(NC(=O)CCSc2nc(-c3ccco3)cc(C(F)(F)F)n2)no1	D1 ag 55
CCOC(=O)N1CCN(CC(O)COc2ccc(-c3ccccc3)cc2)CC1 (centres undefined)	D1 antag -31.4
Fc1ccccc1SCc1nnc(-c2ccccc2Br)o1	D1 antag -66
Cc1ccc(-c2cc(C(=O)Nc3cc(C)ccc3O)no2)cc1	none
CS(=O)(=O)N1CCc2cc(S(=O)(=O)NCCNS(=O)(=O)c3ccc4c(c3)CCN4S(C)(=O)=O)ccc21	none
CN(Cc1ccccc1)c1nc2c(S(=O)(=O)c3cccc(Cl)c3)nnn2c2ccsc12	D1 antag -32
COc1ccccc1NC(=S)N1CCNC(=O)C1CC(=O)Nc1cccc(C)c1 (centres undefined)	none
O=C(NCC(c1ccco1)N1CCCC1)c1ccc(S(=O)(=O)Nc2ccc(F)cc2)cc1 (centres undefined)	D1 ag 50.8 (no result: D1 PAM)
CC(=O)Nc1ccc(CN2CCN(C3CCCCC3)C(CCO)C2)cc1 (centres undefined)	D1 ag 35.8
Cc1ccccc1-c1cc(C(=O)N2CCCC2)c2ccccc2n1	TRHR PAM 31
Cn1cccc1C(=O)NNC(=O)COc1ccccc1F	D1 antag -47
COc1ccc(N2CCN(C(=O)COC(=O)CCOc3ccc(C)cc3)CC2)cc1	D1 antag -31.5
Fc1ccc(-n2cc(CNCCc3ccncc3)c(-c3ccccc3Cl)n2)cc1	D1 antag -31.8
Cc1oc2ncnc(N3CCCCC3)c2c1C(=O)NCC1CCN(Cc2ccccc2F)CC1	none
N#C/C(=C\c1ccc[nH]1)S(=O)(=O)c1ccccc1	D1 antag -32
O=S(=O)(c1ccc2c(c1)OCCO2)N1CCN(S(=O)(=O)c2cccc3cccnc23)CC1	none
Cn1nc(C(F)(F)F)c(-c2cccc(C(F)(F)F)c2)c1NC(=O)c1ccco1	none
O=C(NC(=S)NCCC1=CCCCC1)c1ccc(Br)o1	D1 antag -32
Cc1ccc(OC(=O)CSc2nnc(CNC(=O)c3ccccc3)o2)cc1	none
CCOc1ccccc1NC(=O)C(=O)NCC(c1cccnc1)N1CCN(c2ccccc2)CC1 (centres undefined)	none
COc1ccc(C2=NOC(COc3ccc([N+](=O)[O-])cc3)C2)cc1 (centres undefined)	D1 antag -32
Cc1cccc(CNC(=O)c2cccc(NC(=O)N3CCSc4ncccc43)c2)c1	D1 antag -35
COc1cccc2c1Oc1ncccc1N(c1ccc(C(=O)NCc3ccccc3Cl)s1)C2	none
COc1ccc(CNC(=O)c2ccc(S(=O)(=O)N3CCOCC3)cc2)cc1	none
CCCS(=O)(=O)NCCc1sc2nc(-c3ccc(F)cc3)nn2c1C	none (no result: D1 antag)

From PubChem BioAssay
